Laboratory results: the supplement of paper PMC7411054
Structures can show the parent of a compound that is named as a salt.

Legend:
Assay in all cases: phenotypically active (imaging signature differs from DMSO and reproducible) at any of 0.3-9 uM (binary (1 = active, 0 = inactive)); higher = active
Conditions in all cases: treatment time: 24 h
[1] = tested on: A549-ACTB-RAB5A
Procedure, shortened: (§1)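 Two criteria together defined phenotypic activity: deviation and reproducibility. Deviation meant ≥3 of 4 wells beyond the 95th percentile of Euclidean distances in solvent control wells, and reproducibility meant a median replicate Pearson correlation above the 95th percentile of non-replicates. Wells had been treated for 24 h at 0.3, 1, 3 or 9 µM in fifteen gene-edited A549, HepG2 and WPMY1 reporter lines before live imaging.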

[2] = tested on: A549-CANX-COX4
Procedure, shortened: as §1

[3] = tested on: A549-GM130-SQSTM1
Procedure, shortened: as §1

[4] = tested on: A549-TP53BP1-CLTA
Procedure, shortened: as §1

[5] = tested on: A549-TUBA1B-RELA
Procedure, shortened: as §1

[6] = tested on: HepG2-ACTB-RAB5A
Procedure, shortened: as §1

[7] = tested on: HepG2-CANX-COX4
Procedure, shortened: as §1

[8] = tested on: HepG2-GM130-SQSTM1
Procedure, shortened: as §1

[9] = tested on: HepG2-TP53BP1-CLTA
Procedure, shortened: as §1

[10] = tested on: HepG2-TUBA1B-RELA
Procedure, shortened: as §1

[11] = tested on: WPMY1-ACTB-RAB5A
Procedure, shortened: as §1

[12] = tested on: WPMY1-CANX-COX4
Procedure, shortened: as §1

[13] = tested on: WPMY1-GM130-SQSTM1
Procedure, shortened: as §1

[14] = tested on: WPMY1-TP53BP1-CLTA
Procedure, shortened: as §1

[15] = tested on: WPMY1-TUBA1B-RELA
Procedure, shortened: as §1

Measured: phenotypically active

C/N=C(\NC#N)NCCSCc1nc[nH]c1C [cimetidine]
inactive: [1] 0 | [2] 0 | [3] 0 | [4] 0 | [5] 0 | [6] 0 | [7] 0 | [8] 0 | [9] 0 | [10] 0 | [11] 0 | [12] 0 | [13] 0 | [14] 0 | [15] 0

CCOc1cc([C@@H](CS(C)(=O)=O)N2C(=O)c3cccc(NC(C)=O)c3C2=O)ccc1OC [apremilast]
inactive: [1] 0 | [2] 0 | [3] 0 | [4] 0 | [5] 0 | [6] 0 | [7] 0 | [8] 0 | [9] 0 | [10] 0 | [11] 0 | [12] 0 | [13] 0 | [14] 0 | [15] 0

CCCCCOC(=O)Nc1nc(=O)n([C@@H]2O[C@H](C)[C@@H](O)[C@H]2O)cc1F [capecitabine]
inactive: [1] 0 | [2] 0 | [3] 0 | [4] 0 | [5] 0 | [6] 0 | [7] 0 | [8] 0 | [9] 0 | [10] 0 | [11] 0 | [12] 0 | [13] 0 | [14] 0 | [15] 0

CN(C)CCc1c[nH]c2ccc(Cn3cncn3)cc12 [rizatriptan]
inactive: [1] 0 | [2] 0 | [3] 0 | [4] 0 | [5] 0 | [6] 0 | [7] 0 | [8] 0 | [9] 0 | [10] 0 | [11] 0 | [12] 0 | [13] 0 | [14] 0 | [15] 0

CCN(CC)CC(=O)Nc1c(C)cccc1C [lidocaine]
inactive: [1] 0 | [2] 0 | [3] 0 | [4] 0 | [5] 0 | [6] 0 | [7] 0 | [8] 0 | [9] 0 | [10] 0 | [11] 0 | [12] 0 | [13] 0 | [14] 0 | [15] 0

CC1(C)CCC(c2ccc(Cl)cc2)=C(CN2CCN(c3ccc(C(=O)NS(=O)(=O)c4ccc(N[C@H](CCN5CCOCC5)CSc5ccccc5)c(S(=O)(=O)C(F)(F)F)c4)cc3)CC2)C1 [navitoclax]
inactive: [1] 0 | [2] 0 | [3] 0 | [4] 0 | [5] 0 | [6] 0 | [7] 0 | [8] 0 | [9] 0 | [10] 0 | [11] 0 | [12] 0 | [13] 0 | [14] 0 | [15] 0

CN1C(CSCC(F)(F)F)Nc2cc(Cl)c(S(N)(=O)=O)cc2S1(=O)=O (stereo not given) [polythiazide]
inactive: [1] 0 | [2] 0 | [3] 0 | [4] 0 | [5] 0 | [6] 0 | [7] 0 | [8] 0 | [9] 0 | [10] 0 | [11] 0 | [12] 0 | [13] 0 | [14] 0 | [15] 0

COc1ccc(C2(CNC(=O)c3ccc(NC(=O)c4ccco4)cc3)CCOCC2)cc1
inactive: [1] 0 | [2] 0 | [3] 0 | [4] 0 | [5] 0 | [6] 0 | [7] 0 | [8] 0 | [9] 0 | [10] 0 | [11] 0 | [12] 0 | [13] 0 | [14] 0 | [15] 0

Brc1c(Br)c(Br)c2[nH]nnc2c1Br
inactive: [1] 0 | [2] 0 | [3] 0 | [4] 0 | [5] 0 | [6] 0 | [7] 0 | [8] 0 | [9] 0 | [10] 0 | [11] 0 | [12] 0 | [13] 0 | [14] 0 | [15] 0

N[C@@H](CSC(c1ccccc1)(c1ccccc1)c1ccccc1)C(=O)O [S-Trityl-L-cysteine]
inactive: [1] 0 | [2] 0 | [3] 0 | [4] 0 | [5] 0 | [6] 0 | [7] 0 | [8] 0 | [9] 0 | [10] 0 | [11] 0 | [12] 0 | [13] 0 | [14] 0 | [15] 0

CN(C)C(=N)NC(=N)N [Metformin hydrochloride]
inactive: [1] 0 | [2] 0 | [3] 0 | [4] 0 | [5] 0 | [6] 0 | [7] 0 | [8] 0 | [9] 0 | [10] 0 | [11] 0 | [12] 0 | [13] 0 | [14] 0 | [15] 0

O=C(O)c1cc(/N=N/c2ccc(O)c(C(=O)O)c2)ccc1O [olsalazine]
inactive: [1] 0 | [2] 0 | [3] 0 | [4] 0 | [5] 0 | [6] 0 | [7] 0 | [8] 0 | [9] 0 | [10] 0 | [11] 0 | [12] 0 | [13] 0 | [14] 0 | [15] 0

COCCOC(=O)C1=C(C)NC(C)=C(C(=O)OC(C)C)C1c1cccc([N+](=O)[O-])c1 (stereo not given) [nimodipine]
inactive: [1] 0 | [2] 0 | [3] 0 | [4] 0 | [5] 0 | [6] 0 | [7] 0 | [8] 0 | [9] 0 | [10] 0 | [11] 0 | [12] 0 | [13] 0 | [14] 0 | [15] 0

C#C[C@]1(O)CC[C@H]2[C@@H]3CCC4=CC(=NO)CC[C@@H]4[C@H]3CC[C@@]21CC [norelgestromin]
inactive: [1] 0 | [2] 0 | [3] 0 | [4] 0 | [5] 0 | [6] 0 | [7] 0 | [8] 0 | [9] 0 | [10] 0 | [11] 0 | [12] 0 | [13] 0 | [14] 0 | [15] 0

COc1ccccc1OCC(O)COC(N)=O (stereo not given) [methocarbamol]
inactive: [1] 0 | [2] 0 | [3] 0 | [4] 0 | [5] 0 | [6] 0 | [7] 0 | [8] 0 | [9] 0 | [10] 0 | [11] 0 | [12] 0 | [13] 0 | [14] 0 | [15] 0

C[N+]1(C)[C@@H]2C[C@@H](OC(=O)C(O)(c3cccs3)c3cccs3)C[C@H]1[C@@H]1O[C@@H]12 [Tiotropium bromide]
inactive: [1] 0 | [2] 0 | [3] 0 | [4] 0 | [5] 0 | [6] 0 | [7] 0 | [8] 0 | [9] 0 | [10] 0 | [11] 0 | [12] 0 | [13] 0 | [14] 0 | [15] 0

Cc1c(-c2ccccc2)oc2c(C(=O)OCCN3CCCCC3)cccc2c1=O [flavoxate]
inactive: [1] 0 | [2] 0 | [3] 0 | [4] 0 | [5] 0 | [6] 0 | [7] 0 | [8] 0 | [9] 0 | [10] 0 | [11] 0 | [12] 0 | [13] 0 | [14] 0 | [15] 0

CC(C)C(=O)c1c(C(C)C)nn2ccccc12 [Ibudilast]
inactive: [1] 0 | [2] 0 | [3] 0 | [4] 0 | [5] 0 | [6] 0 | [7] 0 | [8] 0 | [9] 0 | [10] 0 | [11] 0 | [12] 0 | [13] 0 | [14] 0 | [15] 0

COc1c(O[C@@H]2O[C@H](CO)[C@@H](O)[C@H](O)[C@H]2O)cc2c(c1OC)-c1ccc(SC)c(=O)cc1[C@@H](NC(C)=O)CC2 [Thiocolchicoside]
inactive: [1] 0 | [2] 0 | [3] 0 | [4] 0 | [5] 0 | [6] 0 | [7] 0 | [8] 0 | [9] 0 | [10] 0 | [11] 0 | [12] 0 | [13] 0 | [14] 0 | [15] 0

NS(=O)(=O)c1cc2c(cc1Cl)NC(C1CC3C=CC1C3)NS2(=O)=O (stereo not given) [cyclothiazide]
inactive: [1] 0 | [2] 0 | [3] 0 | [4] 0 | [5] 0 | [6] 0 | [7] 0 | [8] 0 | [9] 0 | [10] 0 | [11] 0 | [12] 0 | [13] 0 | [14] 0 | [15] 0

COc1ccc2c3c([nH]c2c1)[C@H]1C[C@H]2[C@H](C[C@@H](O)[C@H](OC)[C@H]2C(=O)O)CN1CC3 [Reserpinic acid hydrochloride]
inactive: [1] 0 | [2] 0 | [3] 0 | [4] 0 | [5] 0 | [6] 0 | [7] 0 | [8] 0 | [9] 0 | [10] 0 | [11] 0 | [12] 0 | [13] 0 | [14] 0 | [15] 0

Nc1ccc(C(=O)O)c(O)c1 [aminosalicylate]
inactive: [1] 0 | [2] 0 | [3] 0 | [4] 0 | [5] 0 | [6] 0 | [7] 0 | [8] 0 | [9] 0 | [10] 0 | [11] 0 | [12] 0 | [13] 0 | [14] 0 | [15] 0

NC(=O)OCC(COC(N)=O)c1ccccc1 [felbamate]
inactive: [1] 0 | [2] 0 | [3] 0 | [4] 0 | [5] 0 | [6] 0 | [7] 0 | [8] 0 | [9] 0 | [10] 0 | [11] 0 | [12] 0 | [13] 0 | [14] 0 | [15] 0
